From PubChem BioAssay come the findings set out here.

Each structure is given as a SMILES string. The source made the active and inactive calls. Unless noted, no rule for the calls is given here.

Test [1] is described as follows: HepG2 liver cancer cell viability effects, profiling panel, resazurin fluorescence, 24 h, PK04 Diversity Set (AID 1172). Also: test concentration not given here. The following applies: higher = more signal.
A short description of test [2]: basal S. cerevisiae growth modulation, no modifier, primary screen, OD600, strain BY4716, 24 h, basal condition (AID 1173). As to conditions: OD600, 24 h, higher = more signal, called active from +8 up or from −8 down.
Test [3] is described as follows: MM1S myeloma cell viability, profiling panel, resazurin fluorescence, basal, 24 h, PK04 Diversity Set (AID 1174).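 Also: MM1S multiple myeloma cell line; test concentration not given here.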 As to conditions: higher = more signal, called active from +8 up or from −8 down.
In test [4] the target is Dihydroorotate dehydrogenase (quinone), mitochondrial (Plasmodium falciparum (isolate 3D7)) (UniProt Q08210). The test can be described thus: PfDHODH enzyme inhibitors, primary screen, biochemical, C-terminal His tag, absorbance 600 nm (AID 1175).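 Also: recombinant parasite enzyme with a five histidine tag at its C terminus; test concentration not given here.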 The following applies: DCIP absorbance 600 nm, higher = more signal, called active from +8 up or from −8 down.
Dihydroorotate dehydrogenase (quinone), mitochondrial (Plasmodium falciparum (isolate 3D7)), sequence (Q08210 whole entry, looked up): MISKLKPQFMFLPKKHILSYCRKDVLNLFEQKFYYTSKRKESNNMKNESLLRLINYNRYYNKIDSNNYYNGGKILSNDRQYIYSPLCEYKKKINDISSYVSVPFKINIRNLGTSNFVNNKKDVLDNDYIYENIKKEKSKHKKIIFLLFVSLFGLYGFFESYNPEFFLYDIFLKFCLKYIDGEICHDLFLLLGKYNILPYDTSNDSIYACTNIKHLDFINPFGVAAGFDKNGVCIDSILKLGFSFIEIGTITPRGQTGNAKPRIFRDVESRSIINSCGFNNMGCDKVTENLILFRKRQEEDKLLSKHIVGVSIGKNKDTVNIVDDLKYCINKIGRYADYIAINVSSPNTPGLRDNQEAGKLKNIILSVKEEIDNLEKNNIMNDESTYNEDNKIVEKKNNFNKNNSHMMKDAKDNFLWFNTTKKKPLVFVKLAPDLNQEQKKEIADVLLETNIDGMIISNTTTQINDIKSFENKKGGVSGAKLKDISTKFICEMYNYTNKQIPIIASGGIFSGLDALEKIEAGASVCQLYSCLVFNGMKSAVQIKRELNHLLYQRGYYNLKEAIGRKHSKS
Test [5] is described as follows: P. aeruginosa biofilm formation inhibitors, primary screen, strain PAO1, LB-PBS medium, absorbance 600 nm (AID 1176). Also: test concentration not given here. As to conditions: P. aeruginosa PAO1 growth/biofilm, A600, 12 h; higher = more signal.
A short description of test [6]: S. cerevisiae RM11-1a growth modifiers, primary screen, strain RM11-1a, OD600, basal, 24 h (AID 1177).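 Also: cultures grown under basal conditions with no added stressor; test concentration not given here.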 As to conditions: OD600, 24 h, higher = more signal, called active from +8 up or from −8 down.
Test [7] can be described thus: E. coli acrAB mutant growth effects, primary screen, E. coli filamentation inducers, strain DRC39, OD650, 24 h (AID 1178).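 Also: growth measured as culture turbidity by optical density at 650 nm; test concentration not given here.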 As to conditions: higher = more signal, called active from +8 up or from −8 down.
Test [8] in a line: E. coli acrAB mutant growth effects, primary screen, E. coli filamentation inducers, strain DRC39, OD650, 48 h (AID 1179).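 Also: screen aims at cell division blockers that make cells filament.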 As to conditions: E. coli DRC39 delta-acrAB growth, higher = more signal, called active from +8 up or from −8 down.
A short description of test [9]: RPMI8226 myeloma cell viability, profiling panel, resazurin fluorescence, basal, 24 h, PK04 Diversity Set (AID 1180).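 Also: RPMI8826 multiple myeloma cell line at 5000 cells per well; test concentration not given here.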 The following applies: higher = more signal.
Test [10] concerns the target E3 ubiquitin-protein ligase XIAP (Homo sapiens) (UniProt P98170). The test is described as follows: XIAP binders, primary screen, biophysical, small-molecule microarray, fluorescence 635 nm (AID 1181).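 Also: score merges 667 nm emission and signal to noise over triplicate slides.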 The following applies: small-molecule microarray binding, higher = more signal.

E3 ubiquitin-protein ligase XIAP (Homo sapiens), sequence (P98170 whole entry, looked up): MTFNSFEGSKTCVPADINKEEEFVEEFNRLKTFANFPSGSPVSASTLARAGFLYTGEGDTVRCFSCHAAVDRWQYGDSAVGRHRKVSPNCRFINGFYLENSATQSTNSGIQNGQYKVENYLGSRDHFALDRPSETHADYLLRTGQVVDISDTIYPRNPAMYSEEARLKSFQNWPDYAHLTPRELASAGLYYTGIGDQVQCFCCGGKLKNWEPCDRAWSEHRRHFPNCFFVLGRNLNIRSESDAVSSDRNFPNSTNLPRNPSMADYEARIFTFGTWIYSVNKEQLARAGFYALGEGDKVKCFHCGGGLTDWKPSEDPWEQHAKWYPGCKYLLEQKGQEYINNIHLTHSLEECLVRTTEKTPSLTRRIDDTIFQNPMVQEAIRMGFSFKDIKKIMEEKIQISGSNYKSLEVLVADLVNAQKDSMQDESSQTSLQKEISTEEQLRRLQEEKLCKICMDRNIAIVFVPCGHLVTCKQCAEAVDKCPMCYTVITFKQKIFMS

As to `COCCn1c(C(=O)N2CCCC2)cc2c1C[C@H]1CN(C(=O)c3ccccc3)[C@@](Cc3ccc(F)cc3)(C(=O)OC)[C@@H]21`, the z-score in [1] is 0.203; in test [2], 0.734 (inactive); in test [3] it was -0.829 (inactive); in test [5], 0.315 (inactive); in [6], 0.39 (inactive); in test [7], -0.0243 (inactive). Further, the z-score in [8] is -0.622 (inactive); in [9], -1.37. Besides, the composite z-score in test [4] is -0.343 (inactive); in test [10], 0.0927.

Consider `CC(C)N1C(=O)c2ccccc2[C@](C)(C(=O)NCc2ccccc2)[C@@H]1c1ccc(CO)cc1`, for which the z-score is -0.394 in test [1]; -0.704 (inactive) in test [2]; -1.09 (inactive) in test [3]; 1.06 (inactive) in test [5]; -0.271 (inactive) in test [6]; 0.0861 (inactive) in test [7]. Moreover, the figures for the z-score in test [8] and in [9] were -0.681 (inactive) and 0.121, respectively. In addition, the composite z-score is 0.0524 (inactive) in [4] and 0.0623 in [10].

With `O=C1O[C@H](c2ccccc2)[C@H](c2ccccc2)N2[C@H]1[C@@H](C(=O)Nc1nc3ccccc3s1)[C@]1(C(=O)Nc3ccc(C#CC4(O)CCCCCC4)cc31)[C@H]2c1ccc(OCCO)cc1`, the z-score was -0.43 in test [1]; 1.16 (inactive) in test [2]; -1.4 (inactive) in test [3]; 4.15 (inactive) in test [5]; 0.773 (inactive) in test [6]; -0.34 (inactive) in [7]. In addition, the z-score in [8] is -0.706 (inactive); in [9] it was -1.1. Besides, the composite z-score in test [4] is -0.568 (inactive); in test [10], 0.167.

As for `C=CCC(OC(C)=O)[C@@H]1[C@@H](N(Cc2ccc(-c3cccc(C(F)(F)F)c3)o2)C(=O)Cc2ccc(F)cc2)c2cc(OCCCO)ccc2N1C(=O)Cc1ccc(OC)cc1` (stereo not given in full), the z-score in [1] is 1.2; in test [2] it was -0.546 (inactive); in test [3], 1.51 (inactive); in test [5] it was 0.0186 (inactive); in test [6], -0.905 (inactive); in test [7], 0.559 (inactive). The z-score in [8] was 0.671 (inactive); in test [9] it was 1.06. Besides, the composite z-score in [4] is -1.26 (inactive); in test [10] it was 0.0181.

Consider `[N-]=[N+]=Nc1ccccc1C[C@@]1(C(=O)NCCN2CCOCC2)N=C(c2ccc(OCCCO)cc2)O[C@@H]1c1ccccc1`, for which the z-score in [1] is -0.139; in [2] it was -4.41 (inactive); in test [3], -0.599 (inactive); in [5], -0.347 (inactive); in [6] it was -0.0653 (inactive); in [7], 0.655 (inactive). The results for the z-score in test [8] and in [9] were 0.745 (inactive) and -0.125, respectively. Also, the composite z-score is 0.842 (inactive) in test [4] and 0.0831 in [10].

For the molecule `O=C(C1N=C(c2ccc(OCCCO)cc2)N(c2ccccc2)O1)N1CCOCC1` (stereo not given), the z-score was 0.55 in [1]; -1.3 (inactive) in test [2]; 0.466 (inactive) in test [3]; -0.91 (inactive) in test [5]; -1 (inactive) in test [6]; 1.42 (inactive) in test [7]. Besides, the z-score was 1.92 (inactive) in test [8] and 2.12 in test [9]. The composite z-score is -1.09 (inactive) in test [4] and -0.163 in [10].

Consider `CCCCN1CC=CC23O[C@@H]4C=CCOC(=O)[C@@H]4[C@H]2C(=O)N(CCCCCO)[C@@H]3C1=O` (stereo not given in full), for which the z-score in test [1] is 0.371; in [2], 0.0133 (inactive); in test [3], -0.86 (inactive); in test [5], 0.91 (inactive); in test [6] it was -0.176 (inactive); in test [7], -0.967 (inactive). The z-score in [8] was -0.982 (inactive); in test [9], -0.531. Also, the composite z-score in test [4] was -0.165 (inactive); in test [10], 0.327.

With `C[N+](C)(C)CCCCNC(=O)[C@H]1C[C@H]2C(=O)N[C@@H](Cc3ccccc3)C(=O)N2[C@H]1c1ccc(O)cc1`, the z-score is -1.87 in test [1]; 0.606 (inactive) in test [2]; -0.0345 (inactive) in [3]; 0.516 (inactive) in test [5]; 0.644 (inactive) in [6]; 0.783 (inactive) in test [7]. For the same molecule, the z-score was 1.17 (inactive) in test [8] and -0.9 in test [9]. Also, the composite z-score is -30.9 (active) in [4] and -0.355 in test [10].

`O=C(NCc1ccccc1)[C@@H]1c2ccccc2C(=O)N(CC23CC4CC(CC(C4)C2)C3)[C@H]1c1ccc(CO)cc1`: the z-score in test [1] is -0.511; in test [2] it was -0.092 (inactive); in test [3] it was -1.12 (inactive); in test [5], -0.245 (inactive); in test [6], 0.0739 (inactive); in [7] it was -0.142 (inactive). In addition, the z-score in test [8] is -0.179 (inactive); in [9], -0.195. For the same molecule, the composite z-score in [4] is -0.139 (inactive); in [10], 0.0623.

For `COC(=O)[C@@]1(Cc2ccccc2)[C@H]2c3cc(C(=O)N4CCCC4)n(Cc4nc5ccccc5[nH]4)c3C[C@H]2CN1C(=O)c1ccccc1`, the z-score was -0.415 in [1]; 1.22 (inactive) in [2]; -1.66 (inactive) in test [3]; 0.687 (inactive) in [5]; 0.759 (inactive) in test [6]; -0.538 (inactive) in test [7]. For the same molecule, the z-score was -1.1 (inactive) in test [8] and -1.3 in test [9]. The composite z-score in test [4] is 0.374 (inactive); in test [10], 0.119.

Take `C=C[C@H](COC(C)=O)N(C(=O)OC(C)(C)C)S(=O)(=O)c1ccc(Br)cc1`: the z-score in [1] is 0.738; in test [2] it was -0.705 (inactive); in test [3] it was -0.76 (inactive); in test [5] it was -0.621 (inactive); in test [6], 0.625 (inactive); in test [7] it was 0.623 (inactive). The z-score was 0.386 (inactive) in test [8] and -0.17 in test [9]. Moreover, the composite z-score is -0.0237 (inactive) in test [4] and 0.137 in test [10].

As to `CC(C)(C)C(=O)N[C@@H](c1ccc(Cl)cc1)[C@]1(C)C[C@H]1C1CCCCC1`, the z-score in test [1] is -0.608; in test [2] it was -0.507 (inactive); in [3], -0.385 (inactive); in test [5] it was 1.03 (inactive); in test [6] it was 0.473 (inactive); in [7], -0.196 (inactive). The z-score in [8] was -0.27 (inactive); in test [9], -0.231. In addition, the composite z-score is -0.554 (inactive) in [4] and 0.261 in test [10].

Regarding `O=C(NCc1ccccc1)[C@@]1(CCS(=O)(=O)c2ccccc2)N=C(c2ccc(OCCCO)cc2)O[C@H]1c1ccccc1`, the z-score was 1.36 in test [1]; 1.01 (inactive) in test [2]; -0.705 (inactive) in test [3]; -0.0304 (inactive) in test [5]; 1.46 (inactive) in [6]; 0.714 (inactive) in [7]. Also, the z-score in test [8] is 1.62 (inactive); in [9], 0.448. The composite z-score in test [4] is 1.05 (inactive); in test [10], 0.202.
